Reference: PubChem BioAssay AID1159580 (chemical genetic matrix, 2015)
In all, about 5,500 compounds went through this assay and about 2,000 (36%) were called active. Inconclusive results (about 18%) are left out. No stated cut-off is given here; in the data, active means normalized growth mostly below about 0.91 (no sharp cut-off); inconclusive means no clear call, values can overlap the other calls; inactive means mostly above about 0.92. The list shows a part of the results.

Experiment: chemical genetic growth profiling, strain panel (AID 1159580);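 further: tested at 20 µM; growth read once vehicle control cultures reached saturation at 30 °C; 1 = growth at the plate median or of vehicle wells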
Conditions: growth OD
[1] = S. cerevisiae deletion strains, locus YAL040C, strain CLN3, stronger effect = lower value
[2] = S. cerevisiae deletion strains, locus YDR150W, strain NUM1, stronger effect = lower value
[3] = S. cerevisiae deletion strains, locus YDR363W, strain ESC2, stronger effect = lower value
[4] = S. cerevisiae deletion strains, locus YER002W, strain NOP16, stronger effect = lower value
[5] = S. cerevisiae deletion strains, locus YGR229C, strain SMI1, stronger effect = lower value
[6] = S. cerevisiae deletion strains, locus YNL153C, strain GIM3, stronger effect = lower value
[7] = S. cerevisiae deletion strains, locus YNL175C, strain NOP13, stronger effect = lower value
[8] = S. cerevisiae deletion strains, locus YNL197C, strain WHI3, stronger effect = lower value
[9] = S. cerevisiae deletion strains, locus YNL224C, strain SQS1, stronger effect = lower value
[10] = S. cerevisiae deletion strains, locus YNL322C, strain KRE1, stronger effect = lower value
[11] = S. cerevisiae deletion strains, locus YOR083W, strain WHI5 (second series), stronger effect = lower value
[12] = S. cerevisiae deletion strains, locus YPL055C, strain LGE1, stronger effect = lower value
[13] = S. cerevisiae deletion strains, locus YAL013W, strain DEP1, stronger effect = lower value
[14] = S. cerevisiae deletion strains, locus YCL061C, strain MRC1 (second series), stronger effect = lower value
[15] = S. cerevisiae deletion strains, locus YMR307W, strain GAS1, stronger effect = lower value
[16] = S. cerevisiae deletion strains, locus YGR078C, strain PAC10, stronger effect = lower value
[17] = S. cerevisiae deletion strains, locus YJR075W, strain HOC1, stronger effect = lower value
[18] = S. cerevisiae deletion strains, locus YMR263W, strain SAP30, stronger effect = lower value
[19] = S. cerevisiae deletion strains, locus YNL128W, strain TEP1, stronger effect = lower value
[20] = S. cerevisiae deletion strains, locus YPL241C, strain CIN2, stronger effect = lower value

Measured: normalized growth

NC(=NCc1ccccc1)NC(=O)c1nc(Cl)c(N)nc1N
inactive: [1] 1 | [2] 1.02 | [3] 0.994 | [4] 1.01 | [5] 0.999 | [6] 0.993 | [7] 1.01 | [8] 0.996 | [9] 1.02 | [10] 1.01 | [11] 0.965 | [12] 1.01

NC(=Nc1ccccc1)NC(=O)c1nc(Cl)c(N)nc1N
inactive: [13] 0.975 | [1] 0.997 | [14] 1 | [2] 0.999 | [3] 0.973 | [4] 0.991 | [5] 1 | [15] 0.993 | [6] 0.986 | [7] 1.01 | [8] 1.01 | [9] 1 | [10] 0.992 | [11] 1

CC(C)CN(C)c1nc(N)c(C(=O)N=C(N)N)nc1Cl
inactive: [1] 0.968 | [14] 0.963 | [4] 1.04 | [16] 0.99 | [17] 0.957 | [18] 0.986 | [15] 0.971 | [19] 0.986 | [6] 0.855 | [7] 1.01 | [8] 1 | [9] 1.03
active: [11] 0.866

CCN(c1nc(N)c(C(=O)N=C(N)N)nc1Cl)C(C)C
inactive: [13] 1 | [1] 1 | [3] 0.989 | [4] 1.04 | [18] 1 | [7] 1.04 | [8] 1.02 | [9] 1.06 | [11] 1.02

NC(=S)NCCCC(N)C(=O)O (configuration not stated)
inactive: [13] 1.01 | [1] 1 | [14] 1.01 | [2] 1.01 | [3] 1.02 | [4] 1.02 | [16] 1.01 | [17] 1.02 | [15] 1.01 | [19] 1.03 | [6] 1.01 | [7] 1.03 | [8] 1.01 | [9] 1.02 | [10] 1.02 | [11] 0.994 | [12] 1.03 | [20] 1.01

CCc1cccc(CC)c1N(COC)C(=O)CCl
inactive: [13] 1 | S. cerevisiae deletion strains, locus YBR021W, strain FUR4, stronger effect = lower value 1.01 | S. cerevisiae deletion strains, locus YBR229C, strain ROT2, stronger effect = lower value 1.01 | S. cerevisiae deletion strains, locus YCL029C, strain bik1, stronger effect = lower value 1.02 | S. cerevisiae deletion strains, locus YDL035C, strain GPR1, stronger effect = lower value 1.02 | S. cerevisiae deletion strains, locus YDL074C, strain BRE1, stronger effect = lower value 1.03 | S. cerevisiae deletion strains, locus YDL101C, strain DUN1, stronger effect = lower value 1.01 | S. cerevisiae deletion strains, locus YDL134C, strain PPH21, stronger effect = lower value 1.01 | S. cerevisiae deletion strains, locus YDL185W, strain tfp1, stronger effect = lower value 1.02 | S. cerevisiae deletion strains, locus YDL192W, strain arf1, stronger effect = lower value 1.03 | S. cerevisiae deletion strains, locus YDR101C, strain arx1, stronger effect = lower value 1.02 | [2] 0.995 | S. cerevisiae deletion strains, locus YDR162C, strain NBP2, stronger effect = lower value 0.999 | S. cerevisiae deletion strains, locus YDR318W, strain mcm21, stronger effect = lower value 1.02 | S. cerevisiae deletion strains, locus YDR388W, stronger effect = lower value 1.02 | S. cerevisiae deletion strains, locus YDR502C, strain sam2, stronger effect = lower value 1.02 | S. cerevisiae deletion strains, locus YEL061C, strain CIN8, stronger effect = lower value 1 | S. cerevisiae deletion strains, locus YER110C, stronger effect = lower value 1.01 | S. cerevisiae deletion strains, locus YER155C, strain BEM2, stronger effect = lower value 1 | S. cerevisiae deletion strains, locus YER167W, strain BCK2, stronger effect = lower value 1 | S. cerevisiae deletion strains, locus YGL078C, strain dbp3, stronger effect = lower value 1.02 | S. cerevisiae deletion strains, locus YGL086W, strain mad1, stronger effect = lower value 0.999 | S. cerevisiae deletion strains, locus YGL248W, strain PDE1, stronger effect = lower value 1.01 | [16] 1.01 | S. cerevisiae deletion strains, locus YGR135W, strain pre9, stronger effect = lower value 1.02 | [5] 1.02 | S. cerevisiae deletion strains, locus YGR252W, strain gcn5, stronger effect = lower value 1.05 | S. cerevisiae deletion strains, locus YHR030C, strain SLT2, stronger effect = lower value 1 | S. cerevisiae deletion strains, locus YHR079C, strain IRE1 (second series), stronger effect = lower value 1.02 | S. cerevisiae deletion strains, locus YHR094C, strain hxt1, stronger effect = lower value 1.02 | S. cerevisiae deletion strains, locus YHR129C, strain ARP1, stronger effect = lower value 1 | S. cerevisiae deletion strains, locus YHR200W, strain rpn10, stronger effect = lower value 1.02 | S. cerevisiae deletion strains, locus YIL066C, strain RNR3, stronger effect = lower value 1.01 | S. cerevisiae deletion strains, locus YIL073C, strain SPO22, stronger effect = lower value 1.11 | S. cerevisiae deletion strains, locus YIL125W, strain kgd1, stronger effect = lower value 1.01 | S. cerevisiae deletion strains, locus YIR030C, strain dcg1, stronger effect = lower value 1.03 | S. cerevisiae deletion strains, locus YJL095W, strain BCK1, stronger effect = lower value 1.02 | S. cerevisiae deletion strains, locus YJL134W, strain LCB3, stronger effect = lower value 1.01 | S. cerevisiae deletion strains, locus YJL168C, strain set2, stronger effect = lower value 1.03 | S. cerevisiae deletion strains, locus YJL187C, strain SWE1 (second series), stronger effect = lower value 1 | S. cerevisiae deletion strains, locus YJR043C, strain POL32, stronger effect = lower value 1.01 | [17] 1.01 | S. cerevisiae deletion strains, locus YKL009W, strain mrt4, stronger effect = lower value 1.05 | S. cerevisiae deletion strains, locus YKL068W, stronger effect = lower value 0.999 | S. cerevisiae deletion strains, locus YKL085W, strain MDH1 (second series), stronger effect = lower value 1.01 | S. cerevisiae deletion strains, locus YKL085W, strain MDH1, stronger effect = lower value 1.01 | S. cerevisiae deletion strains, locus YKL190W, strain CNB1, stronger effect = lower value 0.992 | S. cerevisiae deletion strains, locus YKR001C, strain vps1, stronger effect = lower value 1.04 | S. cerevisiae deletion strains, locus YLR039C, strain RIC1, stronger effect = lower value 1 | S. cerevisiae deletion strains, locus YLR058C, strain SHM2, stronger effect = lower value 1.01 | S. cerevisiae deletion strains, locus YLR102C, strain apc9, stronger effect = lower value 1.03 | S. cerevisiae deletion strains, locus YLR262C, strain YPT6, stronger effect = lower value 1.02 | S. cerevisiae deletion strains, locus YLR268W, strain sec22, stronger effect = lower value 1.02 | S. cerevisiae deletion strains, locus YLR330W, strain CHS5, stronger effect = lower value 1.01 | S. cerevisiae deletion strains, locus YLR342W, strain FKS1 (second series), stronger effect = lower value 1 | S. cerevisiae deletion strains, locus YLR371W, strain rom2, stronger effect = lower value 1.02 | S. cerevisiae deletion strains, locus YLR418C, strain cdc73, stronger effect = lower value 1.05 | S. cerevisiae deletion strains, locus YML016C, strain PPZ1, stronger effect = lower value 1 | S. cerevisiae deletion strains, locus YML032C, strain rad52, stronger effect = lower value 1.03 | S. cerevisiae deletion strains, locus YML124C, strain tub3, stronger effect = lower value 1.01 | S. cerevisiae deletion strains, locus YMR078C, strain ctf18, stronger effect = lower value 1.02 | S. cerevisiae deletion strains, locus YMR223W, strain ubp8, stronger effect = lower value 1.02 | [18] 0.997 | [15] 1.01 | S. cerevisiae deletion strains, locus YNL067W, strain RPL9B, stronger effect = lower value 1 | [19] 1.01 | [6] 1 | S. cerevisiae deletion strains, locus YNL233W, strain BNI4, stronger effect = lower value 1.01 | S. cerevisiae deletion strains, locus YNL250W, strain rad50, stronger effect = lower value 1.02 | S. cerevisiae deletion strains, locus YNL271C, strain bni1, stronger effect = lower value 1.03 | S. cerevisiae deletion strains, locus YNL298W, strain CLA4, stronger effect = lower value 1.03 | S. cerevisiae deletion strains, locus YNL307C, strain MCK1, stronger effect = lower value 1.03 | [10] 1 | S. cerevisiae deletion strains, locus YNR052C, strain pop2, stronger effect = lower value 1.03 | S. cerevisiae deletion strains, locus YOL006C, strain TOP1, stronger effect = lower value 1.05 | S. cerevisiae deletion strains, locus YOL012C, strain htz1 1.33 | S. cerevisiae deletion strains, locus YOL147C, strain pex11, stronger effect = lower value 1.02 | S. cerevisiae deletion strains, locus YOR061W, strain CKA2, stronger effect = lower value 0.999 | S. cerevisiae deletion strains, locus YOR069W, strain VPS5, stronger effect = lower value 0.999 | S. cerevisiae deletion strains, locus YOR136W, strain idh2, stronger effect = lower value 1.02 | S. cerevisiae deletion strains, locus YOR144C, strain elg1, stronger effect = lower value 1.02 | S. cerevisiae deletion strains, locus YOR184W, strain ser1, stronger effect = lower value 1.04 | S. cerevisiae deletion strains, locus YOR316C, strain cot1, stronger effect = lower value 1.03 | [12] 1.02 | [20] 1.01 | S. cerevisiae deletion strains, locus YPR119W, strain clb2, stronger effect = lower value 1.02 | S. cerevisiae deletion strains, locus YPR141C, strain kar3, stronger effect = lower value 1.03 | S. cerevisiae deletion strains, locus YPR163C, strain tif3, stronger effect = lower value 1.03 | S. cerevisiae deletion strains, locus YPR167C, strain met16, stronger effect = lower value 1.02 | S. cerevisiae deletion strains, strain wtn01, stronger effect = lower value 1.01 | S. cerevisiae strains, strain wild type, stronger effect = lower value 1
